Source: the supplement of paper PMC10849652
The full data set covers some 7,900 targets. This sample favours those with a hit. About 0.6% of all pairs of compound and target were hits. A number with no mark means an inactive call.

Tests used:
Assay in all cases: log2 fold change, soluble protein after heating vs DMSO (PISA); higher = thermal stabilisation; K562 cells, 10 uM, 30 min; active = over 0.2 and 3.5 SD of the protein, either way, in both replicates (recomputed)
[1] = compound: NC(=O)Nc1cc(-c2cccc(F)c2)sc1C(=O)N[C@H]1CCCNC1
Outline: (§1)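 K562 cells (2×10^6 cells/mL) were treated with 10 μM compound for 30 min, and aliquots were heated for 3 min over 48°C-58°C. Pooled aliquots were extracted in PBS with 0.5% NP-40 at 4°C, and the supernatant after 21,000xg for 90 min was measured by TMTpro 16plex LC-MS/MS with channel sums equalised. Reported thermal stability, relative to control samples and from duplicates, is a log2 fold change.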

[2] = compound: NC(=O)c1cnc(N[C@@H]2CCCC[C@@H]2N)nc1Nc1cccc(-n2nccn2)c1
Outline: as §1

[3] = compound: NC1(c2ccc(-c3nc4ccn5c(=O)[nH]nc5c4cc3-c3ccccc3)cc2)CCC1
Outline: as §1

[4] = compound: NCC(=O)Nc1ccc(-n2nc(C(F)(F)F)cc2-c2ccc3c(ccc4ccccc43)c2)cc1
Outline: as §1

entinostat = compound: Nc1ccccc1NC(=O)c1ccc(CNC(=O)OCc2cccnc2)cc1 [entinostat]
Outline: as §1

vorinostat = compound: O=C(CCCCCCC(=O)Nc1ccccc1)NO [vorinostat]
Outline: as §1

citarinostat = compound: O=C(CCCCCCNC(=O)c1cnc(N(c2ccccc2)c2ccccc2Cl)nc1)NO [citarinostat]
Outline: as §1

silmitasertib = compound: O=C(O)c1ccc2c(c1)nc(Nc1cccc(Cl)c1)c1ccncc12 [silmitasertib]
Outline: as §1

[5] = compound: O=C1NC(=O)C(c2cnc3ccccn23)=C1c1cn2c3c(cc(F)cc13)CN(C(=O)N1CCCCC1)CC2
Outline: as §1

[6] = compound: c1cc(OCCN2CCCCC2)cc(-c2n[nH]c3ccc(-c4nnc[nH]4)cc23)c1
Outline: as §1

entospletinib = compound: c1cn2cc(-c3ccc4cn[nH]c4c3)nc(Nc3ccc(N4CCOCC4)cc3)c2n1 [entospletinib]
Outline: as §1

UniProt P45983, sequence (P45983 whole entry, looked up): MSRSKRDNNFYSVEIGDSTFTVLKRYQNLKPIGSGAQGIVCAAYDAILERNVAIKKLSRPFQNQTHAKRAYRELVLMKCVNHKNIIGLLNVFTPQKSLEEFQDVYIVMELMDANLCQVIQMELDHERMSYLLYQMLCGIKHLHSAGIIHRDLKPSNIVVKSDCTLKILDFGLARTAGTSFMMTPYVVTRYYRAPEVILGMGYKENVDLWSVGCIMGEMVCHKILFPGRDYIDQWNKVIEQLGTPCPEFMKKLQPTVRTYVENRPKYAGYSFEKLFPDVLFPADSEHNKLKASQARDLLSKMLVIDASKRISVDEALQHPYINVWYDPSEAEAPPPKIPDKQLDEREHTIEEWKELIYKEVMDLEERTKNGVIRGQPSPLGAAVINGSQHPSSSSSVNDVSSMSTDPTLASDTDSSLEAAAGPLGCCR
UniProt P18065, sequence (P18065 whole entry, looked up): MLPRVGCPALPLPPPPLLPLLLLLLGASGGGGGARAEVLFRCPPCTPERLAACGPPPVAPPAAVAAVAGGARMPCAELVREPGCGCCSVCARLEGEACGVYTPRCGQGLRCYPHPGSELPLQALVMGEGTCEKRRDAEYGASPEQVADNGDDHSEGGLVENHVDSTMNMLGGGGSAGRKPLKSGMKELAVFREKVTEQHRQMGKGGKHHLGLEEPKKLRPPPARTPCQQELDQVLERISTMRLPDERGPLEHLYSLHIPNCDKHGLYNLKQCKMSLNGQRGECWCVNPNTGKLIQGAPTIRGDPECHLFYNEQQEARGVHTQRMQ
UniProt Q4G0J3, sequence (Q4G0J3 whole entry, looked up): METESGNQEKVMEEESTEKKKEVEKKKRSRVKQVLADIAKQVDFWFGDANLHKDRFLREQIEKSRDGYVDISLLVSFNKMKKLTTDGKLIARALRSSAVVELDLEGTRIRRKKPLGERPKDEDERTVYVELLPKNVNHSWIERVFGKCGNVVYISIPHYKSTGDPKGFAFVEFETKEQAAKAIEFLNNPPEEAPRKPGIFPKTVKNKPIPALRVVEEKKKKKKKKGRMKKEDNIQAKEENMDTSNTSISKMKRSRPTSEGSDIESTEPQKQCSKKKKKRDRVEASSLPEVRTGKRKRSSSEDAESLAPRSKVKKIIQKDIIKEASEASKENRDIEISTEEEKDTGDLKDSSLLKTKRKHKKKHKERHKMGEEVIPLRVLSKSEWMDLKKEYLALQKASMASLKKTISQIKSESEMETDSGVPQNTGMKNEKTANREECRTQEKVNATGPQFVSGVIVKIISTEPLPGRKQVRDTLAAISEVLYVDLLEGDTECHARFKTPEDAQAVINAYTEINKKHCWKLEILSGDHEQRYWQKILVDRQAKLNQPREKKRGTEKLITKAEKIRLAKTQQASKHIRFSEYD
UniProt Q9UI26, sequence (Q9UI26 whole entry, looked up): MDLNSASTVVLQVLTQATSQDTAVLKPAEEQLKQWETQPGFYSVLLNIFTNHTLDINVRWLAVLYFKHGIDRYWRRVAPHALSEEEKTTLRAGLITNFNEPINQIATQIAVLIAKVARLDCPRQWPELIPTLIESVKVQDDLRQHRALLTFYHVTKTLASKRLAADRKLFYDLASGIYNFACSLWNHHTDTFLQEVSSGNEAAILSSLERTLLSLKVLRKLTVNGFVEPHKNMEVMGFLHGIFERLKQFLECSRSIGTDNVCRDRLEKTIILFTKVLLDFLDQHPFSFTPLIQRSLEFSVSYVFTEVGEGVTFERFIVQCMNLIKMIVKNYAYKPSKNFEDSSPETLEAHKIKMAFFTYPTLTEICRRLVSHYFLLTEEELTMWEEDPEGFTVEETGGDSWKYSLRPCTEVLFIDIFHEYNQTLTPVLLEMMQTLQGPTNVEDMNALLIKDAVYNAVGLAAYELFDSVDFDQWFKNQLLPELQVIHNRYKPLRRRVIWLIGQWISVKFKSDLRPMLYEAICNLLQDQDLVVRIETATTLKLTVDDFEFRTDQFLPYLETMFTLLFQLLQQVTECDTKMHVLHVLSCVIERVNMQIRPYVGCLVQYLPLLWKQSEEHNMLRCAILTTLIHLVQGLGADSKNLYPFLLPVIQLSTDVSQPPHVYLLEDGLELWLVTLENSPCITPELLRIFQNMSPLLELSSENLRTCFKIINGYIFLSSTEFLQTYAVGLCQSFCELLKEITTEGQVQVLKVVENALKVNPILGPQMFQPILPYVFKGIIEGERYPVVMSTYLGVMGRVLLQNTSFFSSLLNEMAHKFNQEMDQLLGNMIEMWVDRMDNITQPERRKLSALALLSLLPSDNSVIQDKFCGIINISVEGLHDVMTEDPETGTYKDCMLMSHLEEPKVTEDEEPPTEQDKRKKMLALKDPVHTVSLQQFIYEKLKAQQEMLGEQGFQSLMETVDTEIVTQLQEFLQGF
UniProt Q92615, sequence (Q92615 whole entry, looked up): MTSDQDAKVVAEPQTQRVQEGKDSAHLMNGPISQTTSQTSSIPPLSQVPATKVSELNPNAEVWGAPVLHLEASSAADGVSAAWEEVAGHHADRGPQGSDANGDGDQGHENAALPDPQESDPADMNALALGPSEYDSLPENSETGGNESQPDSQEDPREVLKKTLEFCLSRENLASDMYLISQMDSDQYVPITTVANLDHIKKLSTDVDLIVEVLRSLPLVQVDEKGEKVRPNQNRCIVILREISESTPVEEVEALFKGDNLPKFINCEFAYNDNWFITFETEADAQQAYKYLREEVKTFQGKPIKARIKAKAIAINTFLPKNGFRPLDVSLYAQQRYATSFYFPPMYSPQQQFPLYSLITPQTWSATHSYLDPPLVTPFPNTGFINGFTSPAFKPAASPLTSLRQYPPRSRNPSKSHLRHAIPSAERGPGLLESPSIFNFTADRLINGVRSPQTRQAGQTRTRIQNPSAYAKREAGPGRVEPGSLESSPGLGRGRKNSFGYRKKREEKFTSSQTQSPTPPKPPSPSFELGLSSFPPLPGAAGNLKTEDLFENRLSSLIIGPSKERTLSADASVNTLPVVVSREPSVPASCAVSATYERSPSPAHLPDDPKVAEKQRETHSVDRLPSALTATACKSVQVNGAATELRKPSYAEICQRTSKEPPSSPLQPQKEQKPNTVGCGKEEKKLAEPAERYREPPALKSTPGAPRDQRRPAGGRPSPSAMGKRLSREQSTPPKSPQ
UniProt O43766, sequence (O43766 whole entry, looked up): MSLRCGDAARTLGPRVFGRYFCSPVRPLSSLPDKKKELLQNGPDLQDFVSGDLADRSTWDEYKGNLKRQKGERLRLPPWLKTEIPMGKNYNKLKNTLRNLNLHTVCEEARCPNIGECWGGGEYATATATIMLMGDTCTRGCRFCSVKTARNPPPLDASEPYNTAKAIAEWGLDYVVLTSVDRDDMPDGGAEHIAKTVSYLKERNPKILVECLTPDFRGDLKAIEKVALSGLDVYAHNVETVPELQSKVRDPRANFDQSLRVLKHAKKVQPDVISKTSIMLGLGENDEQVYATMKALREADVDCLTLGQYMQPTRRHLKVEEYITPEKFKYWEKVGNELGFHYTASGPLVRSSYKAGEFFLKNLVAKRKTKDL
UniProt Q13257, sequence (Q13257 whole entry, looked up): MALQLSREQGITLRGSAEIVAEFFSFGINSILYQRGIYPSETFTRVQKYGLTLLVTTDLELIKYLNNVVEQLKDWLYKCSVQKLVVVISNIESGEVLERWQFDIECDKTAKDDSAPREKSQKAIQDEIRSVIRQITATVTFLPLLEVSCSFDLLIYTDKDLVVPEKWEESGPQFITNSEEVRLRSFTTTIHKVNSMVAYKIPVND
UniProt Q86X29, sequence (Q86X29 whole entry, looked up): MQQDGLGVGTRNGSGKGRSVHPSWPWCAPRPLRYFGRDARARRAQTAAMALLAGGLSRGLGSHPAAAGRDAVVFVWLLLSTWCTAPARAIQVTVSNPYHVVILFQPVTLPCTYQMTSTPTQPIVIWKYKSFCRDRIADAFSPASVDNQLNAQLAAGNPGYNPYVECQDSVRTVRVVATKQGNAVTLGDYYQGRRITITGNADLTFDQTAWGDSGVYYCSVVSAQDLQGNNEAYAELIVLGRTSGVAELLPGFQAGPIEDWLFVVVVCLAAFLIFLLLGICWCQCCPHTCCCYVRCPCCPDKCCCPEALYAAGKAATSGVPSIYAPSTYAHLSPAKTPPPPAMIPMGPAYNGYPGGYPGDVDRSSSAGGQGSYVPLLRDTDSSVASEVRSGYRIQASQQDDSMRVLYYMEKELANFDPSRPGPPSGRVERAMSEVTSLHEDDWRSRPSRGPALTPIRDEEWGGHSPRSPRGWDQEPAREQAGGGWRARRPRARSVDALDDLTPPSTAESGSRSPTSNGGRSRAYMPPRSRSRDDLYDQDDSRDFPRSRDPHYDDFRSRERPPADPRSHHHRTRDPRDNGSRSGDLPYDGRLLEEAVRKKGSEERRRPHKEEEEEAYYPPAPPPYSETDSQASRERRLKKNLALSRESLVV
UniProt Q8TBB5, sequence (Q8TBB5 whole entry, looked up): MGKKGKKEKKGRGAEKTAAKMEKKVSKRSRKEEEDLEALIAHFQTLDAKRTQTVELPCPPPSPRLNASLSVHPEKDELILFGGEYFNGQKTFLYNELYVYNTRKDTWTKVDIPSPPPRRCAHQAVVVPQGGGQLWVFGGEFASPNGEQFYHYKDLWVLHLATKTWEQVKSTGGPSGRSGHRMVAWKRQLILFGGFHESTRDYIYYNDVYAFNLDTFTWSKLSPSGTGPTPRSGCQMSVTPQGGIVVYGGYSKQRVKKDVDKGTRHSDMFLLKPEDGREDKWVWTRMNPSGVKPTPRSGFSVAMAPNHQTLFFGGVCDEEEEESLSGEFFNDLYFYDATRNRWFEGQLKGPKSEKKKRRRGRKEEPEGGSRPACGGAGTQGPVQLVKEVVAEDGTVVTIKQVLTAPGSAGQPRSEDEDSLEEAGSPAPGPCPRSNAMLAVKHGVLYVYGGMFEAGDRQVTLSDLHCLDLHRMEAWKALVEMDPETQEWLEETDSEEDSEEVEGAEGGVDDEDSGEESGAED

Target | log2 fold change [1] | log2 fold change [2] | log2 fold change [3] | log2 fold change [4] | log2 fold change (entinostat) | log2 fold change (vorinostat) | log2 fold change (citarinostat) | log2 fold change (silmitasertib) | log2 fold change [5] | log2 fold change [6] | log2 fold change (entospletinib)
IKZF1 (UniProt Q13422) | 0.164 | -0.084 | 0.21 | -0.03 | 0.064 | 0.003 | 0.019 | -0.202 | 0.004 | -0.061 | 0.042
LIAS (UniProt O43766) | -0.079 | 0.014 | -0.035 | -0.016 | -0.047 | -0.17 | -0.093 | 0.026 | 0.062 | -0.022 | 0.113
KDELR2 (UniProt P33947) | -0.071 | 0.063 | -0.073 | -0.133 | -0.02 | -0.238 | -0.026 | -0.018 | -0.031 | -0.097 | 0.101
KLC2 (UniProt Q9H0B6) | -0.149 | -0.084 | -0.134 | -0.044 | 0.031 | 0.044 | 0.061 | 0.063 | 0.007 | -0.082 | 0.011
MFSD1 isoform 6 (UniProt Q9H3U5) | 0.02 | -0.066 | -0.308 (active) | -0.098 | -0.019 | -0.053 | 0.03 | -0.008 | 0.067 | 0.043 | 0.013
KDM1A isoform 2 (UniProt O60341) | 0.055 | -0.038 | -0.063 | 0.012 | 0.155 | 0.135 | 0.007 | 0 | -0.063 | -0.064 | -0.066
ME2 (UniProt P23368) | -0.015 | -0.034 | 0.07 | -0.033 | -0.013 | 0.058 | 0.025 | 0.186 | -0.017 | -0.093 | 0.008
LMNA (UniProt P02545) | 0.205 | -0.013 | 0.024 | 0.047 | -0.004 | -0.026 | 0.039 | 0.015 | -0.075 | -0.068 | -0.025
LEMD3 (UniProt Q9Y2U8) | -0.206 | -0.029 | -0.142 | -0.116 | -0.017 | 0.035 | 0.053 | -0.068 | -0.077 | 0.057 | -0.031
LARP7 isoform 3 (UniProt Q4G0J3) | -0.011 | -0.116 | -0.129 | -0.019 | -0.007 | 0.082 | 0.043 | 0.03 | -0.034 | -0.065 | 0.006
LSR (UniProt Q86X29) | -0.135 | 0.066 | 0.066 | 0.039 | -0.054 | -0.027 | 0.006 | -0.036 | 0.03 | -0.012 | -0.006
KLHDC4 (UniProt Q8TBB5) | 0.013 | -0.006 | 0.224 | -0.105 | -0.055 | -0.014 | 0.042 | -0.003 | 0.125 | -0.036 | 0.065
LMBRD1 (UniProt Q9NUN5) | 0.006 | 0.046 | -0.243 | -0.162 | 0.099 | 0.048 | 0.048 | -0.028 | -0.003 | 0.049 | -0.03
MAP2K1 (UniProt Q02750) | -0.028 | -0.062 | -0.011 | -0.027 | -0.004 | 0.035 | 0.022 | -0.064 | -0.061 | -0.035 | -0.026
LBR (UniProt Q14739) | 0.025 | -0.008 | 0.004 | -0.003 | 0.023 | 0.021 | -0.021 | -0.085 | 0.012 | 0.082 | -0.174
IGFBP2 (UniProt P18065) | 0.026 | -0.043 | -0.242 | -0.037 | 0.04 | 0.351 | -0.068 | 0.267 | -0.143 | 0.064 | 0.092
KIF11 (UniProt P52732) | -0.096 | -0.075 | -0.001 | -0.067 | 0.023 | 0.099 | -0.006 | 0.147 | 0.182 | -0.044 | 0.058
MFGE8 (UniProt Q08431) | -0.163 | -0.058 | 0.049 | 0.125 | -0.082 | 0.03 | -0.036 | 0.117 | 0.007 | -0.029 | 0.065
IPO11 isoform 2 (UniProt Q9UI26) | -0.004 | -0.074 | -0.113 | -0.039 | 0.022 | 0.027 | 0.048 | 0.032 | -0.027 | 0.005 | 0.022
KTN1 (UniProt Q86UP2) | 0.036 | 0.06 | 0.035 | -0.038 | 0.05 | 0.027 | 0.033 | 0.06 | 0.148 | -0.189 | -0.043
JMJD6 isoform 3 (UniProt Q6NYC1) | 0.01 | -0.057 | -0.068 | -0.019 | 0.039 | 0.048 | 0.064 | 0.081 | -0.061 | -0.014 | 0.006
LARP4B (UniProt Q92615) | 0.028 | -0.042 | 0.048 | 0.022 | 0.038 | 0.027 | -0.001 | 0.008 | 0.086 | -0.112 | 0.063
KIFBP (UniProt Q96EK5) | 0.002 | -0.166 | -0.117 | -0.091 | 0.059 | 0.088 | 0.043 | -0.02 | 0.024 | -0.056 | -0.098
MAPK8 isoform 3 (UniProt P45983) | -0.05 | -0.02 | -0.062 | -0.05 | 0.001 | -0.027 | -0.049 | 0.008 | -0.044 | 0.362 | -0.038
KCTD10 (UniProt Q9H3F6) | 0.065 | 0.226 | 0.028 | 0.077 | -0.014 | -0.001 | -0.05 | -0.042 | -0.088 | -0.025 | 0.047
MAD2L1 (UniProt Q13257) | -0.013 | -0.09 | -0.193 | -0.124 | 0.036 | 0.021 | 0.014 | 0.072 | -0.032 | 0.006 | 0.064
MAPRE3 (UniProt Q9UPY8) | -0.002 | -0.053 | -0.112 | -0.052 | 0.066 | 0.002 | 0.049 | 0.004 | -0.087 | -0.04 | -0.041
